# Assay outcomes: PubChem BioAssay, National Center for Advancing Translational Sciences (NCATS)
# Hits are enriched below; roughly 9.8% of the tested compounds scored in any of these assays.
# HTT cytoprotect = qHTS Multiplex Assay to Identify Dual Action Probes in a Cell Model of Huntington: Cytoprotection (ATP) | PC12 HTT-Q103 induced, cytoprotection, ATP luminescence, 40 h | Potency, µM (highest dose often 56.4 µM), usual class: activators | actives 0.14% (n = 230,000) | AID 1471, 2008; further: nearly all actives have a fitted effect of over 45% in size
#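 Compounds were screened for protection of PC12 cells against cell death after tebufenozide induction (100 nM final) of mutant Huntingtin exon 1 (Q103) fused to GFP.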
# ALDH1A1 block = qHTS Assay for Inhibitors of Aldehyde Dehydrogenase 1 (ALDH1A1). Aldehyde dehydrogenase 1A1 (Homo sapiens), P00352. Purified ALDH1A1, NADH fluorescence, propionaldehyde substrate. Potency, µM (top dose mostly 75.3 µM), hits mostly inhibitors. actives 7.3% (n = 220,000); active means well fitted inhibition curve with a large enough effect, not every such curve was filed as active; inconclusive means small, poorly fitted or top-dose-only effect, or another doubt; inactive means no such curve, though single readings can be large or run the other way
# Target sequence (P00352 whole entry, looked up): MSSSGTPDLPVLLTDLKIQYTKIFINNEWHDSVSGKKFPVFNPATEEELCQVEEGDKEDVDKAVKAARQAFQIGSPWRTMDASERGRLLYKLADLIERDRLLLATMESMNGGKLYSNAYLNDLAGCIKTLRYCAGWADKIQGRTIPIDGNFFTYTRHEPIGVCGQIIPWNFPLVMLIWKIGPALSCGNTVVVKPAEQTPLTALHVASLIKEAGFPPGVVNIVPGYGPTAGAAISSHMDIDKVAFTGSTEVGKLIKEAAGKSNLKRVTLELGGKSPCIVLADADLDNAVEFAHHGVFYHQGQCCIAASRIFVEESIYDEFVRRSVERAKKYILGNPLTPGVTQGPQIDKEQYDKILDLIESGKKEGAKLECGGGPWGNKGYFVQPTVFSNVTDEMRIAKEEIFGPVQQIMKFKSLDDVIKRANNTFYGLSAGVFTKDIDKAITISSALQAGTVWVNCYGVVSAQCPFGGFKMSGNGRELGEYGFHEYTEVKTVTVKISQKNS
# HPGD block = qHTS Assay for Inhibitors of HPGD (15-Hydroxyprostaglandin Dehydrogenase); actives 4.3% (n = 150,000); purified HPGD, NADH fluorescence kinetic, PGE2 substrate; Potency, µM, actives largely listed as inhibitors; 15-hydroxyprostaglandin dehydrogenase [NAD(+)] (Homo sapiens), P15428; active means well fitted inhibition curve with a large enough effect, not every such curve was filed as active; inconclusive means small, poorly fitted or top-dose-only effect, or another doubt; inactive means no such curve, though single readings can be large or run the other way
#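 NADH formation kinetics: reaction with 30 uM PGE2 and 1 mM NAD+ (final), 20 nM enzyme, Tris-HCl pH 8 with Tween 20, after 15 min compound preincubation at room temperature. Fluorescence change, last versus first of five reads.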
# JMJD2E inh = qHTS Assay for Inhibitors of Human Jumonji Domain Containing 2E (JMJD2E); AID 2147, 2009; Potency, µM (titrated, usually from 57.1 µM), actives largely listed as inhibitors; JMJD2E catalytic domain, FDH-coupled NADH fluorescence (FDH is formaldehyde dehydrogenase); Lysine-specific demethylase 4E (Homo sapiens), B2RXH2; actives 1.6% (n = 230,000); active means well fitted inhibition curve with a large enough effect, not every such curve was filed as active; inconclusive means small, poorly fitted or top-dose-only effect, or another doubt; inactive means no such curve, though single readings can be large or run the other way; further: nearly all actives have a fitted effect of over 50% in size
# CBFb-RUNX1 inh = qHTS Assay for Compounds Blocking the Interaction Between CBF-beta and RUNX1 for the Treatment of Acute Myeloid Leukemia; AlphaScreen CBFb-His/RUNX1-biotin binding, biochemical; Potency, µM (doses to about 59.8 µM), usual class: inhibitors; Runt-related transcription factor 1 (Homo sapiens) + Core-binding factor subunit beta …; 230,000 tested, under 10 active
#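 Interaction loss through any mechanism counts as activity. Pre-formed complex of His-CBF-beta and biotin-RUNX1 (30 nM apiece) is incubated with compound 15 min, then with 50 ng nickel and 50 ng streptavidin beads for 90 min before AlphaScreen detection.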
# HttQ103 aggreg = qHTS Multiplex Assay to Identify Dual Action Probes in a Cell Model of Huntington: Aggregate Formation (GFP). actives 1.1% (n = 220,000). AID 1688, 2009. PC12 HttQ103-GFP aggregates, Acumen cytometry, 40 h. Potency, µM (top dose mostly 46.1 µM), usual class: inhibitors; further: nearly all actives have a fitted effect of over 60% in size
#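 Inducible Q103 Huntingtin exon 1–GFP PC12 line, 1500 cells/well in phenol red free DMEM with 5% equine and 5% calf serum. Tebufenozide 100 nM induced expression; compounds titrated; aggregates quantified by cytometry.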
# Numbers stand for hits; – = inactive; ? = inconclusive; · = no result shown; [ ] = remark or other dose. Unless noted, the call rests on the fitted dose curve; in most records, active means well fitted curve in the direction sought with a large enough effect; inconclusive means small, poorly fitted or top-dose-only effect, or another doubt; inactive means no such curve, though single readings can be large; an effect the other way counts as inactive or inconclusive.
SMILES,HTT cytoprotect,ALDH1A1 block,HPGD block,JMJD2E inh,CBFb-RUNX1 inh,HttQ103 aggreg
COC(=O)c1ccccc1N=Nc1c(C)noc1C,–[10 µM],·,·,–,–,–[9.22 µM]
Oc1ccc(-c2n[nH]c(=S)n2-c2ccc3c(c2)OCCO3)c(O)c1,·,?,14µM,?,?,–
CN1CCCC(C(=O)C(C#N)c2ccccc2)C1 (configuration not stated),–,–,–,–,–,–
CC(N)=O,–[1.9 µM],–,–,–,–,·
O=C(O)[C@H]1CC=CC[C@@H]1C(=O)Nc1cccc(O)c1,–[10 µM],–[13.5 µM],–,·,·,·
O=C(O)CC/C(=C\c1ccccc1[N+](=O)[O-])c1nc2ccccc2s1,–,–,·,–,–,–
Cc1ccc(S(=O)(=O)NC(=O)OC23COCN2COC3)cc1,–[10 µM],–[13.5 µM],–,·,·,·
CCOc1cc(/C=N/NC(N)=S)cc(Br)c1OCc1ccccc1C,·,1.3µM,–,–,–,–
O=C(CNC(=O)c1ccco1)N/N=C/c1ccc(O)c([N+](=O)[O-])c1,–[10 µM],–,–,–,–,–
Cc1c(C(=O)NCc2ccc3c(c2)OCO3)oc2ccc(S(=O)(=O)N3CCC(C)CC3)cc12,–[10 µM],–,–,?,–,–
S=C1NNC2(NN1)C1CC3CC(C1)CC2C3,–[10 µM],–,–,–,–,–
O=C(NCc1ccccc1C(F)(F)F)C12CN(Cc3ccccc3)CC1C(c1ccc([N+](=O)[O-])cc1)=NO2 (configuration not stated),–[10 µM],25µM,–,–,·,–
COc1cccc(C(=O)/C=C/Nc2cc(C)ccc2O)c1,–,25µM,?,?,–,?
Cc1ccccc1OCc1nc2ccccc2c(=O)n1/N=C/c1cn[nH]c1-c1ccc(Br)cc1,·,–,32µM,–,–,–
CCc1c(C)sc(NC(=O)c2cc(C)on2)c1C#N,–,?,–,–,–,–
O=C1CC(N2CCC(Cc3ccccc3)CC2)C(=O)N1CCc1ccccc1 (configuration not stated),–[10 µM],2.2µM,–,–,–,–
COC(=O)c1c(C)[nH]c(C(=O)NCc2ccco2)c1C,–[10 µM],–,·,–,–,–
COc1ccc(C(=O)NN/C(=N/S(=O)(=O)c2ccc(C)cc2)c2ccccc2)cc1,–[10 µM],·,·,?,–,–[9.22 µM]
O=C(c1cc2sccc2n1Cc1ccccc1)N1CCCc2ccccc21,–,–,–,–,–,?
CCOc1cc(NS(=O)(=O)c2ccccc2)c(OCC)cc1NC(=O)c1ccco1,–,7.9µM,–,–,–,–
CCCCn1c(=O)c2c(c3ccccc31)OCC(=O)N2,–[0.074 µM],20µM,–,–,–,–[9.22 µM]
COc1cccc(-c2nnc(SCC(=O)N3CCCc4ccccc43)o2)c1,–[10 µM],7.9µM,28µM,?,–,?
CC(C)OC(=O)CSc1nnc(-c2cnccn2)n1-c1ccc(Cl)cc1,–[10 µM],10µM,–,–,–,–
CCc1nc(Nc2ccc3c(c2)OCCO3)c2oc3ccccc3c2n1,–,25µM,–,?,–,–[9.22 µM]
CS(=O)(=O)Oc1ccc2c(c1)O/C(=C\c1cccnc1)C2=O,–[10 µM],11µM,·,?,–,–[9.22 µM]
COc1ccc(CN(C(C)=O)c2cccc(C)c2C)cc1,–,5µM,–,–,–,–
Cc1ccnc(NC(=O)C2CCC(CNc3c(N4CCCC4)c(=O)c3=O)CC2)c1 (configuration not stated),–,–,–,–,–,–
CCN(c1ccccc1)S(=O)(=O)c1cc(C(=O)Nc2ccc(Br)cc2)ccc1F,·,28.2µM,?,–,–,?
